PubChem BioAssay AID1159580 (chemical genetic matrix, 2015)
In all, about 5,500 compounds went through this assay and about 2,000 (36%) were called active. Not shown: some 18% with an inconclusive outcome. Rule as the data show it: active = normalized growth mostly below about 0.91 (no sharp cut-off); inconclusive = no clear call, values can overlap the other calls; inactive = mostly above about 0.92. Some of the results follow.

Test: chemical genetic growth profiling, strain panel (AID 1159580);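 also: tested at 20 µM; growth read once vehicle control cultures reached saturation at 30 °C; 1 = growth at the plate median or of vehicle wells; lower values mean less growth of the strain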
Settings: S. cerevisiae deletion strains, growth OD

Measured: normalized growth

Cc1cccc(C(=O)O)c1O
inactive: locus YAL013W, strain DEP1, stronger effect = lower value 1.01 | locus YBR021W, strain FUR4, stronger effect = lower value 0.997 | locus YBR229C, strain ROT2, stronger effect = lower value 1.02 | locus YCL029C, strain bik1, stronger effect = lower value 1.02 | locus YDL035C, strain GPR1, stronger effect = lower value 0.999 | locus YDL074C, strain BRE1, stronger effect = lower value 1.02 | locus YDL101C, strain DUN1, stronger effect = lower value 1.02 | locus YDL134C, strain PPH21, stronger effect = lower value 1.01 | locus YDL185W, strain tfp1, stronger effect = lower value 1.02 | locus YDL192W, strain arf1, stronger effect = lower value 1.01 | locus YDR101C, strain arx1, stronger effect = lower value 1.01 | locus YDR162C, strain NBP2, stronger effect = lower value 1.02 | locus YDR318W, strain mcm21, stronger effect = lower value 1.02 | locus YDR388W, stronger effect = lower value 1.02 | locus YDR502C, strain sam2, stronger effect = lower value 1.01 | locus YEL061C, strain CIN8, stronger effect = lower value 1.01 | locus YER110C, stronger effect = lower value 1.01 | locus YER155C, strain BEM2, stronger effect = lower value 1 | locus YER167W, strain BCK2, stronger effect = lower value 1.01 | locus YGL078C, strain dbp3, stronger effect = lower value 1 | locus YGL086W, strain mad1, stronger effect = lower value 1.01 | locus YGL248W, strain PDE1, stronger effect = lower value 1.02 | locus YGR078C, strain PAC10, stronger effect = lower value 1.01 | locus YGR135W, strain pre9, stronger effect = lower value 1.02 | locus YGR252W, strain gcn5, stronger effect = lower value 1 | locus YHR030C, strain SLT2, stronger effect = lower value 1.02 | locus YHR079C, strain IRE1 (second series), stronger effect = lower value 1.01 | locus YHR094C, strain hxt1, stronger effect = lower value 1.01 | locus YHR129C, strain ARP1, stronger effect = lower value 1.01 | locus YHR200W, strain rpn10, stronger effect = lower value 1.02 | locus YIL066C, strain RNR3, stronger effect = lower value 1.02 | locus YIL073C, strain SPO22, stronger effect = lower value 1.02 | locus YIL125W, strain kgd1, stronger effect = lower value 1.01 | locus YIR030C, strain dcg1, stronger effect = lower value 1.02 | locus YJL095W, strain BCK1, stronger effect = lower value 1.02 | locus YJL134W, strain LCB3, stronger effect = lower value 1.01 | locus YJL168C, strain set2, stronger effect = lower value 1 | locus YJL187C, strain SWE1 (second series), stronger effect = lower value 1.02 | locus YJR043C, strain POL32, stronger effect = lower value 1.01 | locus YKL009W, strain mrt4, stronger effect = lower value 0.968 | locus YKL068W, stronger effect = lower value 1 | locus YKL085W, strain MDH1 (second series), stronger effect = lower value 1 | locus YKL085W, strain MDH1, stronger effect = lower value 1 | locus YKR001C, strain vps1, stronger effect = lower value 1.02 | locus YLR039C, strain RIC1, stronger effect = lower value 0.993 | locus YLR058C, strain SHM2, stronger effect = lower value 1.02 | locus YLR102C, strain apc9, stronger effect = lower value 1.01 | locus YLR262C, strain YPT6, stronger effect = lower value 1.04 | locus YLR268W, strain sec22, stronger effect = lower value 1.03 | locus YLR330W, strain CHS5, stronger effect = lower value 1.01 | locus YLR342W, strain FKS1 (second series), stronger effect = lower value 0.995 | locus YLR371W, strain rom2, stronger effect = lower value 1.02 | locus YLR418C, strain cdc73, stronger effect = lower value 1.05 | locus YML016C, strain PPZ1, stronger effect = lower value 1.01 | locus YML032C, strain rad52, stronger effect = lower value 1.02 | locus YML124C, strain tub3, stronger effect = lower value 1.02 | locus YMR078C, strain ctf18, stronger effect = lower value 1.02 | locus YMR223W, strain ubp8, stronger effect = lower value 1.02 | locus YMR307W, strain GAS1, stronger effect = lower value 0.975 | locus YNL067W, strain RPL9B, stronger effect = lower value 1.02 | locus YNL153C, strain GIM3, stronger effect = lower value 1.01 | locus YNL233W, strain BNI4, stronger effect = lower value 1.02 | locus YNL250W, strain rad50, stronger effect = lower value 1.02 | locus YNL271C, strain bni1, stronger effect = lower value 1 | locus YNL298W, strain CLA4, stronger effect = lower value 0.996 | locus YNL307C, strain MCK1, stronger effect = lower value 1.02 | locus YNL322C, strain KRE1, stronger effect = lower value 1.01 | locus YNR052C, strain pop2, stronger effect = lower value 1.03 | locus YOL012C, strain htz1 0.786 | locus YOL147C, strain pex11, stronger effect = lower value 1.01 | locus YOR061W, strain CKA2, stronger effect = lower value 1.01 | locus YOR069W, strain VPS5, stronger effect = lower value 1.02 | locus YOR136W, strain idh2, stronger effect = lower value 1.01 | locus YOR144C, strain elg1, stronger effect = lower value 1.01 | locus YOR184W, strain ser1, stronger effect = lower value 1.02 | locus YOR316C, strain cot1, stronger effect = lower value 1.02 | locus YPL055C, strain LGE1, stronger effect = lower value 1.01 | locus YPL241C, strain CIN2, stronger effect = lower value 1.01 | locus YPR119W, strain clb2, stronger effect = lower value 1.01 | locus YPR141C, strain kar3, stronger effect = lower value 1.01 | locus YPR163C, strain tif3, stronger effect = lower value 1.02 | locus YPR167C, strain met16, stronger effect = lower value 1.01 | strain wtn01, stronger effect = lower value 1
